Experimental data published in PubChem BioAssay (NCATS).
“And” between values parts separate entries of the source, which are not always exact repeats. Identical values can stand only once. Results filed as inconclusive are left out. The source made the active and inactive calls. Unless noted, calls come from the whole dose curve; as a rule, active = well fitted inhibition curve with a large enough effect; inconclusive = small, poorly fitted or top-dose-only effect; inactive = no such curve, though single readings can be large or run the other way.

How the values were obtained:
[1] = Primary qHTS for inhibitors of nuclear receptor binding SET domain protein 2 (NSD2) in an RCH-ACV wild type WT cells (2C) (AID 1645877); note: nearly all actives have a fitted effect of over 70% in size
[2] = molecular target: Catechol O-methyltransferase (Homo sapiens) (UniProt P21964); assay: Confirmatory Screen for Target Class Profiling of Small Molecule Inhibitors of Methyltransferases (AID 1745852; calls by dose curve; for activity change, negative = inhibition: % is set by controls: 0 for no effect and ±100 for the full control effect); conditions: MTase-Glo luminescence, SAH detection, recombinant enzyme; measured here: COMT max response; stronger effect = lower value
[3] = molecular target: Guanidinoacetate N-methyltransferase (Homo sapiens) (UniProt Q14353); assay: as above; conditions: activity change, negative = inhibition: at 57.3 µM (top of the series) unless noted
[4] = molecular target: Nicotinamide N-methyltransferase (Homo sapiens) (UniProt P40261); assay: as above; conditions: MTase-Glo luminescence, SAH detection, recombinant enzyme; measured here: NNMT max response; stronger effect = lower value
[5] = molecular target: Phenylethanolamine N-methyltransferase (Homo sapiens) (UniProt P11086); assay: as above; conditions: MTase-Glo luminescence, SAH detection, recombinant enzyme; measured here: PNMT max response; stronger effect = lower value
Potency is the fitted concentration of half-maximal effect.

Sequence of Nicotinamide N-methyltransferase (Homo sapiens) (P40261 whole entry, looked up): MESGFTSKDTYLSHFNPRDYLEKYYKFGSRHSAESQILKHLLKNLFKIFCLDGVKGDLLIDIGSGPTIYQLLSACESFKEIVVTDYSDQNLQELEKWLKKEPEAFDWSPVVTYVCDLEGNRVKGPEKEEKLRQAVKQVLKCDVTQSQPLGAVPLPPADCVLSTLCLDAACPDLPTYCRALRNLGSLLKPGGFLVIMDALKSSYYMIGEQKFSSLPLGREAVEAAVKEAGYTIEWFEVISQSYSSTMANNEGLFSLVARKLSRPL
Sequence of Catechol O-methyltransferase (Homo sapiens) (P21964 whole entry, looked up): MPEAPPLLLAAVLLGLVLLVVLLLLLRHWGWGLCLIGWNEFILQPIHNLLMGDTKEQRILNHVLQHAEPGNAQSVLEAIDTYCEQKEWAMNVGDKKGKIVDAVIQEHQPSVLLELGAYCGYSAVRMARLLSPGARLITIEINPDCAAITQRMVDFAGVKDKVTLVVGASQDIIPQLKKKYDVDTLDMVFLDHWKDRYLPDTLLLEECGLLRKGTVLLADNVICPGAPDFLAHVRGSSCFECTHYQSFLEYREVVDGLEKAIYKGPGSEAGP
Sequence of Phenylethanolamine N-methyltransferase (Homo sapiens) (P11086 whole entry, looked up): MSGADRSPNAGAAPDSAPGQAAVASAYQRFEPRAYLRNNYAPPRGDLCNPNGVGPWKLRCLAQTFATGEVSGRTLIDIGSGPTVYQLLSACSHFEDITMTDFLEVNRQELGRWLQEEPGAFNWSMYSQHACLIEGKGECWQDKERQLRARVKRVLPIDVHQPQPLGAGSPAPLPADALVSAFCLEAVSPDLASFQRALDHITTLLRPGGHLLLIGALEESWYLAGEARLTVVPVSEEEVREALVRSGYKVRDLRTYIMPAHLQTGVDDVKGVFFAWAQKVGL

CC(C)C(N)C(=O)OCCOCn1cnc2c(=O)[nH]c(N)nc21 (stereo not given)
Potency [1]: inactive

CC(C)CC1NC(=O)C2CC3(O)c4ccccc4NC3N2C1=O (stereo not given)
Potency [1]: inactive

C[C@@H]1COCCN1c1cc(C2(S(C)(=O)=O)CC2)nc(-c2cccc3[nH]ccc23)n1
Potency [1]: 459 nM (active)

CC(O)/C=C/C1(O)C2(C)COC1(C)CC(O)C2 (stereo not given)
Potency [1]: inactive

C=C[C@]1(C)C[C@H](O)[C@@H]2[C@H](OC(=O)[C@@H]2C)C1/C(C)=C/O[C@@H]1O[C@H](CO)[C@@H](O)[C@H](O)[C@H]1O (stereo not given in full)
Potency [1]: inactive

CCN1CCN(Cc2ccc(Nc3ncc(F)c(-c4cc(F)c5nc(C)n(C(C)C)c5c4)n3)nc2)CC1
Potency [1]: 649 nM (active) and 417 nM (active)
activity [2]: -78.7%
Potency [3]: 15.2 µM (active)
activity [4]: -61.4%
activity [5]: -75%

O=C(O)/C=C/c1ccc(-c2ccc(O)c(C34CC5CC(CC(C5)C3)C4)c2)cc1
Potency [1]: 145 nM (active)
activity [2]: 0.235%
activity change, negative = inhibition [3]: 1.42%
activity [4]: -84%
activity [5]: -0.0074%

CC(C)[C@@](C)(O)[C@@H]1CN(c2nc(-c3[nH]nc4ncccc34)c(F)cc2Cl)CCN1
Potency [1]: 4590 nM (active)
activity [2]: -69%
Potency [3]: 27.1 µM (active)
activity [4]: -56.9%
activity [5]: -65.1%

CCCNc1ccc2ncc(-c3ccc4[nH]ncc4c3)n2n1
Potency [1]: 91.6 nM (active)
activity [2]: -53.8%
Potency [3]: 8.57 µM (active)
activity [4]: -46%
activity [5]: -45.4%

COc1cc2ncnc(Nc3ccc(F)c(Cl)c3)c2cc1NC(=O)/C=C/CN1CCCCC1
Potency [1]: 3320 nM (active)
activity [2]: -45.2%
Potency [3]: 24.1 µM (active)
activity [4]: -36.6%
activity [5]: -39.3%

O=C(O)c1ccc(CN2CCC(CN[C@@H]3C[C@H]3c3ccccc3)CC2)cc1
Potency [1]: inactive
activity [2]: 4.43%
activity change, negative = inhibition [3]: -0.127%
activity [4]: -0.425%
activity [5]: 5.38%
